Results on nine compounds are retold here after PubChem BioAssay (NCI).

SMILES strings stand for the structures. Compounds without any hit were thinned out: in the full panel of roughly 83,000, 20% have a hit.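 Plates (96-well) were seeded with cells, treated with compound at one concentration, and incubated for 48 hours before percent growth was determined.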 Unmarked numbers belong to inactive results. Calls of active or inactive are those of the source. The calls were made as follows: active = growth percent below 10; inactive = the rest.

Test systems include SK-MEL-2 melanoma; SN12C renal; UO-31 renal; TK-10 renal; ACHN renal; CAKI-1 renal; A498 renal; CCRF-CEM leukemia; MOLT-4 leukemia; SR leukemia; RPMI-8226 leukemia; OVCAR-8 ovarian; OVCAR-5 ovarian; OVCAR-4 ovarian; SK-OV-3 ovarian; IGROV1 ovarian; OVCAR-3 ovarian; HS 578T breast; NCI/ADR-RES ovarian; EKVX NSCLC.
Experiment in all cases: NCI-60 one-dose screen, 48 h (100 = growth as untreated, 0 = no growth, -100 = all killed)
Common to all, as to conditions: 10 µM unless noted

`C=COC(=O)C(C)(C)C`: the growth in the assay on SK-MEL-2 melanoma is 94.7%; with SN12C renal it was 93.6%; with UO-31 renal, 84.5%; in the assay on TK-10 renal, 98.6%; in the assay on ACHN renal, 108%; in the assay with CAKI-1 renal, 92.2%. Moreover, the growth in the assay with A498 renal was 95.1%; in the assay on CCRF-CEM leukemia, 91.9%; with MOLT-4 leukemia it was 92.5%; in the assay on SR leukemia, 91.2%; in the assay with RPMI-8226 leukemia, 99.2%; in the assay on OVCAR-8 ovarian, 107%. Further, the growth with OVCAR-5 ovarian was 106%; in the assay with OVCAR-4 ovarian, 108%; in the assay with SK-OV-3 ovarian, 107%; in the assay on IGROV1 ovarian, 96.7%; with OVCAR-3 ovarian, 107%; in the assay on HS 578T breast it was 101%. In addition, the growth in the assay with NCI/ADR-RES ovarian is 101%.
As for `NC(=O)c1cc2c3ccccc3ccn2c1-c1ccccc1`, the growth in the assay with SK-MEL-2 melanoma is -7.59% (active); in the assay on SN12C renal it was 28.5%; with UO-31 renal, 32.2%; in the assay on TK-10 renal, 47.7%; in the assay on ACHN renal it was 23.6%; in the assay with CAKI-1 renal, -9.87% (active). Also, the growth in the assay on A498 renal is 34.4%; in the assay on CCRF-CEM leukemia, 2.84% (active); in the assay on MOLT-4 leukemia, 7.02% (active); in the assay on SR leukemia, -22.3% (active); with RPMI-8226 leukemia, 7.04% (active); with OVCAR-8 ovarian, 8.3% (active). The growth in the assay with OVCAR-5 ovarian was 33.5%; in the assay on OVCAR-4 ovarian, 43.2%; in the assay with SK-OV-3 ovarian, 12.7%; in the assay on IGROV1 ovarian, 20.2%; in the assay on OVCAR-3 ovarian it was -20.6% (active); in the assay with HS 578T breast, 70.3%. For the same compound, in the assay on NCI/ADR-RES ovarian, the growth was -12% (active).
On to `COC(=O)c1cccc([N+](=O)[O-])c1`, for which the growth with SK-MEL-2 melanoma was 94.1%; in the assay with SN12C renal, 95.2%; in the assay with UO-31 renal, 98.2%; in the assay on TK-10 renal it was 101%; with ACHN renal, 109%; with CAKI-1 renal it was 108%. The growth is 92.9% with A498 renal; 104% in the assay on CCRF-CEM leukemia; 105% with MOLT-4 leukemia; 99% in the assay with SR leukemia; 102% in the assay with RPMI-8226 leukemia; 107% in the assay on OVCAR-8 ovarian. The growth in the assay with OVCAR-5 ovarian is 111%; in the assay on OVCAR-4 ovarian, 130%; with SK-OV-3 ovarian it was 115%; in the assay on IGROV1 ovarian it was 111%; with OVCAR-3 ovarian it was 108%; in the assay on HS 578T breast it was 102%. In addition, the growth in the assay with NCI/ADR-RES ovarian was 102%.
On to `COC(=O)c1ccc([N+](=O)[O-])c(C)c1`, for which the growth in the assay with SK-MEL-2 melanoma is 116%; in the assay with EKVX NSCLC, 109%; in the assay on UO-31 renal it was 79.9%; with TK-10 renal it was 128%; with ACHN renal, 97.1%; in the assay on A498 renal it was 79.5%. Further, the growth with CCRF-CEM leukemia was 4.56% (active); with MOLT-4 leukemia, 112%; in the assay with SR leukemia, 79.8%; with RPMI-8226 leukemia it was 81.1%; in the assay with OVCAR-8 ovarian, 108%; with OVCAR-5 ovarian, 90.7%. The growth in the assay with OVCAR-4 ovarian is 101%; in the assay on SK-OV-3 ovarian it was 106%; with IGROV1 ovarian it was 93.1%; in the assay on OVCAR-3 ovarian, 105%; in the assay on NCI/ADR-RES ovarian it was 108%.
As to `OCC(O)COc1ccc(Cl)cc1Cl` (stereo unspecified), the growth was 97.4% with SK-MEL-2 melanoma; 96.5% with EKVX NSCLC; 89.4% with UO-31 renal; 101% in the assay on TK-10 renal; 93.2% with ACHN renal; 96% with CAKI-1 renal. For the same compound, the growth is 99% in the assay on A498 renal; 119% with CCRF-CEM leukemia; 101% in the assay on SR leukemia; 102% with RPMI-8226 leukemia; 92.4% with OVCAR-8 ovarian; 101% in the assay with OVCAR-5 ovarian. In addition, the growth was 101% in the assay with OVCAR-4 ovarian; 91.7% in the assay with SK-OV-3 ovarian; 101% in the assay on IGROV1 ovarian; 110% with OVCAR-3 ovarian; 102% with HS 578T breast; 110% in the assay on NCI/ADR-RES ovarian.
On to `CC(=O)NC(O)C(Cl)Cl` (stereo unspecified), for which the growth in the assay with SK-MEL-2 melanoma was 100%; in the assay on SN12C renal, 110%; with UO-31 renal, 92.8%; in the assay with TK-10 renal it was 97.3%; with ACHN renal, 105%; in the assay on CAKI-1 renal, 92.3%. In addition, the growth with A498 renal is 94.3%; with CCRF-CEM leukemia it was 99.4%; with MOLT-4 leukemia it was 104%; with SR leukemia it was 97.2%; in the assay on RPMI-8226 leukemia, 95.8%; in the assay with OVCAR-8 ovarian, 96.4%. Besides, the growth was 97.2% with OVCAR-5 ovarian; 97.5% in the assay with OVCAR-4 ovarian; -22.9% (active) in the assay on SK-OV-3 ovarian; 107% in the assay on IGROV1 ovarian; 74.5% with OVCAR-3 ovarian; 107% in the assay on HS 578T breast. The growth with NCI/ADR-RES ovarian was 98.5%.
As for `COC(c1ccc2c(c1)OCO2)C(C)Br` (stereo unspecified), the growth in the assay with SK-MEL-2 melanoma is 101%; in the assay with EKVX NSCLC, 90.3%; in the assay on UO-31 renal it was 91.8%; in the assay on TK-10 renal it was 85.8%; with ACHN renal, 102%; with A498 renal it was 95.6%. The growth in the assay with CCRF-CEM leukemia was 93.3%; with MOLT-4 leukemia it was 91.6%; in the assay on SR leukemia, 88.6%; with RPMI-8226 leukemia, 93.5%; in the assay on OVCAR-8 ovarian it was 101%; in the assay on OVCAR-5 ovarian, 101%. Besides, the growth in the assay with OVCAR-4 ovarian is 100%; with SK-OV-3 ovarian, 83.1%; in the assay on IGROV1 ovarian, 91.4%; in the assay on OVCAR-3 ovarian, 110%; with HS 578T breast, 91.2%; in the assay with NCI/ADR-RES ovarian it was 106%.
Regarding `O=C(NCc1ccccc1)c1cccc([N+](=O)[O-])c1`, the growth was 104% in the assay on SK-MEL-2 melanoma; 102% with EKVX NSCLC; 70.1% in the assay with UO-31 renal; 99.6% with TK-10 renal; 102% in the assay with ACHN renal; 102% in the assay with CAKI-1 renal. Moreover, the growth in the assay on A498 renal was 82.3%; in the assay with CCRF-CEM leukemia, 90.9%; in the assay with MOLT-4 leukemia, 102%; with SR leukemia, 92.4%; in the assay on RPMI-8226 leukemia it was 91%; with OVCAR-8 ovarian, 97.2%. In addition, the growth is 116% in the assay with OVCAR-5 ovarian; 111% with OVCAR-4 ovarian; 108% in the assay on SK-OV-3 ovarian; 101% in the assay on IGROV1 ovarian; 106% in the assay on OVCAR-3 ovarian; 91.2% in the assay on HS 578T breast. For the same compound, the growth in the assay with NCI/ADR-RES ovarian was 104%.
Consider `COc1ccc(C2CCCCC2=O)cc1` (stereo unspecified), for which the growth was 119% with SK-MEL-2 melanoma; 102% in the assay on EKVX NSCLC; 109% with SN12C renal; 96.7% in the assay with UO-31 renal; 98.7% with ACHN renal; 105% with CAKI-1 renal. Moreover, the growth in the assay on A498 renal was 99.7%; in the assay with CCRF-CEM leukemia, 106%; in the assay with MOLT-4 leukemia, 97.9%; in the assay on SR leukemia, 103%; in the assay on RPMI-8226 leukemia, 107%; with OVCAR-8 ovarian it was 103%. Moreover, the growth is 96.9% in the assay on OVCAR-5 ovarian; 103% in the assay on OVCAR-4 ovarian; 103% in the assay on SK-OV-3 ovarian; 118% with IGROV1 ovarian; 121% with OVCAR-3 ovarian; 108% in the assay with NCI/ADR-RES ovarian.
